Results as given in PubChem BioAssay AID1159580 (chemical genetic matrix, 2015).
Where “and” joins values, the source holds several entries; their conditions need not be identical. Equal entries are not always repeated. Hit rate of the full screen: of about 5,500 compounds, about 2,000 (36%) were called active. Another 18% or so got no clear call; they are omitted. Cut-off read from the data, not from the text of the source: active = normalized growth mostly below about 0.91 (no sharp cut-off); inconclusive = no clear call, values can overlap the other calls; inactive = mostly above about 0.92. Some of the results follow.

Experiment: chemical genetic growth profiling, strain panel (AID 1159580);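 note: tested at 20 µM; growth read once vehicle control cultures reached saturation at 30 °C; 1 = growth at the plate median or of vehicle wells; lower values mean less growth of the strain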
Conditions: S. cerevisiae deletion strains, growth OD

Measured: normalized growth

Cc1cccc(C)c1NC(=O)C1CCCCN1C (configuration not stated)
inactive: locus YAL013W, strain DEP1, hits give low values 1.02 | locus YAL021C, strain ccr4, hits give low values 1.02 | locus YAL026C, strain drs2, hits give low values 0.993 | locus YAL030W, strain snc1, hits give low values 0.985 | locus YBL061C, strain skt5, hits give low values 0.979 | locus YBR009C, strain hhf1, hits give low values 0.989 | locus YBR021W, strain FUR4, hits give low values 1 | locus YBR023C, strain chs3, hits give low values 0.991 | locus YBR171W, strain sec66, hits give low values 0.977 | locus YBR229C, strain ROT2, hits give low values 1.01 | locus YBR231C, strain swc5, hits give low values 0.993 | locus YBR279W, strain paf1, hits give low values 0.991 | locus YCL011C, strain gbp2, hits give low values 0.988 | locus YCL016C, strain dcc1, hits give low values 0.995 | locus YCL029C, strain bik1, hits give low values 1.02 | locus YCL061C, strain MRC1, hits give low values 0.975 | locus YCL069W, strain vba3, hits give low values 0.983 | locus YCR088W, strain abp1, hits give low values 0.992 | locus YDL005C, strain med2, hits give low values 0.982 | locus YDL035C, strain GPR1, hits give low values 1.01 | locus YDL040C, strain nat1, hits give low values 0.986 | locus YDL074C, strain BRE1, hits give low values 1 | locus YDL101C, strain DUN1, hits give low values 1.01 | locus YDL134C, strain PPH21, hits give low values 0.99 | locus YDL185W, strain tfp1, hits give low values 1.01 | locus YDL192W, strain arf1, hits give low values 1.01 | locus YDR001C, strain nth1, hits give low values 0.985 | locus YDR069C, strain doa4, hits give low values 1 | locus YDR101C, strain arx1, hits give low values 1 | locus YDR137W, strain rgp1, hits give low values 0.984 | locus YDR150W, strain NUM1, hits give low values 1 | locus YDR159W, strain sac3, hits give low values 0.983 | locus YDR162C, strain NBP2, hits give low values 0.994 | locus YDR195W, strain ref2 0.986 | locus YDR297W, strain sur2, hits give low values 0.992 | locus YDR318W, strain mcm21, hits give low values 1.01 | locus YDR334W, strain swr1, hits give low values 0.982 | locus YDR335W, strain msn5, hits give low values 0.989 | locus YDR388W, hits give low values 1.01 | locus YDR392W, strain spt3, hits give low values 0.996 | locus YDR502C, strain sam2, hits give low values 1.01 | locus YEL003W, strain gim4, hits give low values 0.986 | locus YEL037C, strain rad23, hits give low values 0.996 | locus YEL061C, strain CIN8 (second series), hits give low values 0.992 | locus YEL061C, strain CIN8, hits give low values 1 | locus YER015W, strain faa2, hits give low values 0.988 | locus YER016W, strain bim1, hits give low values 0.983 | locus YER110C, hits give low values 1.02 | locus YER111C, strain swi4, hits give low values 0.994 | locus YER155C, strain BEM2 (second series), hits give low values 0.982 | locus YER155C, strain BEM2, hits give low values 0.99 | locus YER167W, strain BCK2, hits give low values 1 | locus YFR010W, strain ubp6, hits give low values 0.984 | locus YGL078C, strain dbp3, hits give low values 1.01 | locus YGL086W, strain mad1, hits give low values 1 | locus YGL167C, strain pmr1, hits give low values 0.995 | locus YGL173C, strain kem1, hits give low values 0.988 | locus YGL227W, strain vid30, hits give low values 0.98 | locus YGL240W, strain doc1, hits give low values 0.981 | locus YGL248W, strain PDE1, hits give low values 1 | locus YGL253W, strain hxk2, hits give low values 0.982 | locus YGR078C, strain PAC10, hits give low values 0.996 | locus YGR135W, strain pre9, hits give low values 1 | locus YGR229C, strain SMI1, hits give low values 1 | locus YGR252W, strain gcn5, hits give low values 0.963 | locus YHR013C, strain ard1, hits give low values 0.96 | locus YHR027C, strain rpn1, hits give low values 0.986 | locus YHR030C, strain SLT2, hits give low values 1 and 1.01 | locus YHR079C, strain IRE1 (second series), hits give low values 1.01 | locus YHR079C, strain IRE1, hits give low values 1.03 | locus YHR094C, strain hxt1, hits give low values 1.01 | locus YHR129C, strain ARP1, hits give low values 1.01 | locus YHR142W, strain chs7, hits give low values 0.987 | locus YHR200W, strain rpn10, hits give low values 1 | locus YIL066C, strain RNR3, hits give low values 0.999 | locus YIL073C, strain SPO22, hits give low values 1.01 | locus YIL125W, strain kgd1, hits give low values 1.01 | locus YIR030C, strain dcg1, hits give low values 1.01 | locus YJL092W, strain hpr5, hits give low values 0.986 | locus YJL095W, strain BCK1 (second series), hits give low values 0.989 | locus YJL095W, strain BCK1, hits give low values 1.02 and 0.998 | locus YJL115W, strain asf1, hits give low values 0.996 | locus YJL129C, strain trk1, hits give low values 1.01 | locus YJL134W, strain LCB3, hits give low values 1.01 | locus YJL154C, strain vps35, hits give low values 0.994 | locus YJL164C, strain tpk1, hits give low values 0.987 | locus YJL166W, strain qcr8, hits give low values 0.993 | locus YJL168C, strain set2, hits give low values 1.01 | locus YJL187C, strain SWE1 (second series), hits give low values 1.01 | locus YJL187C, strain SWE1, hits give low values 0.985 | locus YJR043C, strain POL32, hits give low values 1.02 | locus YJR066W, strain TOR1, hits give low values 0.986
